# According to PubChem BioAssay AID431 (Sanford-Burnham Center for Chemical Genomics, 2006):
# Screen size: about 63,000 compounds; about 1,100 (1.7%) were called active. Shown is part of a subset that was picked to be rich in actives. Results with a measured potency or affinity are listed apart. Unmarked numbers belong to inactive results.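 Rule for the calls: active = compounds whose percent cytotoxicity in the single-dose primary screen, scaled between solvent and toxic-drug controls, exceeds 50; inactive = the rest.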
# Assay: cytotoxicity in KRAS-transformed pancreatic duct cells, primary screen, cell-based, fluorescence, HTS (AID 431);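 note: 0% = DMSO solvent wells and 100% = doxorubicin-treated wells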
# Details: HPDE-C7K KRASV12 cells, Alamar Blue viability, 48 h; at 10 µM; hits give high values
row,SMILES,cytotoxicity
1,c1coc(-c2nnc(SCc3cn4ccccc4n3)o2)c1,-5.9%
2,O=C(OCN1C(=O)c2ccccc2C1=O)c1ccccc1,2.9%
3,COc1ccc(N2CC(O)=C(c3nc4ccccc4s3)C2=N)c(OC)c1,11.5%
4,CCn1c(SCC(=O)Nc2cc(C)ccc2C)nc2c(c1=O)SC(C)C2 (stereo unspecified),8.9%
5,COc1cccc(-c2nc(N3CCCCC3C)c3ccccc3n2)c1O (stereo unspecified),63.1% (active)
6,CC(=O)Nc1ccc(N(C(=O)c2cnccn2)C(C(=O)NC2CCCCC2)c2ccc(O)cc2)cc1 (stereo unspecified),-16.5%
7,COc1ccc(CCNS(=O)(=O)c2ccc3c(c2)CCN3C(=O)C2CC2)cc1OC,-6.7%
8,CC(C)(C)NC(=O)Nc1ccccc1C(N)=O,-1.1%
9,CCC(=O)Nc1ccc(NC(=O)c2ccco2)cc1,-4%
10,Cc1cccc2sc(NC(=O)CNS(=O)(=O)c3ccc(Br)s3)nc12,-11.6%
11,O=C(Nc1c(C(=O)N2CCCCC2)cnn1-c1ccccc1)c1ccco1,-3.5%
12,CCOC(=O)c1ccc(NC(=O)CCc2ccc(CC)o2)cc1,8.4%
13,NS(=O)(=O)c1ccc(NC(=O)CSC2CCCCC2)cc1,-3.7%
14,Cc1cc(NC(=O)CSc2nc(-c3ccccc3)cs2)no1,-7.6%
15,CC(C)(C)C1CCc2nc(NC(=O)Cc3cn4ccsc4n3)sc2C1 (stereo unspecified),52.5% (active)
16,CCOc1ccc(S(=O)(=O)Nc2cccnc2)cc1,4.6%
17,O=C(O)C1CCCCC1C(=O)Nc1ccc(Cl)cc1Cl (stereo unspecified),-0.5%
18,CC1(C(=O)O)CC(C)(C(=O)O)CC(C)(C(=O)O)C1 (stereo unspecified),-1.4%
19,COc1ccc(-c2oc3ncnc(NCCCN4CCOCC4)c3c2-c2ccc(OC)cc2)cc1,107% (active)
20,COCCOC(=O)c1[nH]c2c(c1C)C(=O)CC(c1cc(OC)ccc1OC)C2 (stereo unspecified),-6.8%
21,Cc1[nH]nc2c1C(c1ccc(F)cc1)C(C#N)=C(N)O2 (stereo unspecified),-10.6%
22,O=C(Cc1cn2ccsc2n1)Nc1nc2c(s1)CCCC2,23.2%
23,COc1ccccc1OCc1nc2c3c(-c4ccccc4)c(-c4ccccc4)oc3ncn2n1,9.1%
24,CCOC(=O)Cn1c(=O)n(C2CCCC2)c(=O)c2ccccc21,-5.4%
25,O=C(COC(=O)c1cccc(S(=O)(=O)N2CCc3ccccc32)c1)NC1CCS(=O)(=O)C1 (stereo unspecified),23.6%
26,CC(C)CC(=O)Nc1cccc(-c2cn3ccsc3n2)c1,11.7%

row,SMILES,cytotoxicity
1,CCN1CCCC1CNCc1ccc(Cl)cc1Cl (stereo unspecified),12.8%
2,CCOC(=O)C(C)Oc1cccc2c(=O)n(CC(=O)NCc3ccco3)ccc12 (stereo unspecified),61.1% (active)
3,Nc1cc(C(=O)N2CCCC2)cc(C(=O)N2CCCC2)c1,6.7%
4,CCC(=O)Nc1cc(NC(=O)CSc2ncc(-c3ccc(F)cc3)n2Cc2ccco2)ccc1C,3.3%
5,CNC(=O)C1CCC(=O)N1Cc1ccc(C)cc1 (stereo unspecified),-0.7%
6,CCOc1ccc2[nH]c(=O)c(CN(Cc3cccs3)C(CC)c3nnnn3C(C)(C)CC)cc2c1 (stereo unspecified),30.4%
7,CCCCNc1ncnc2c1cnn2-c1ccccc1,61.8% (active)
8,C/C=C/c1ccc(Oc2nnnn2-c2ccc(C(N)=O)cc2)c(OC)c1,1%
9,COc1cccc(CNC(=O)C2CCN(Cc3cnn(-c4ccccc4)c3-n3cccc3)CC2)c1,5.5%
10,Cc1c(NC(=O)OCCSc2nc(N(C)C)nc(N(C)C)n2)sc(=S)n1C,66% (active)
11,COc1ccccc1-c1nnc(Nc2nc3c(OC)cccc3s2)o1,56.1% (active)
12,Cc1cc(CN2C(=O)c3ccccc3C2=O)no1,-13.3%
13,COc1cccc(C2/C(=C(\O)c3c(C)nc4c(C)cccn34)C(=O)C(=O)N2CCCN(C)C)c1OC (stereo unspecified),-1.4%
14,CCC(=O)Nc1ccc(NC(=O)c2c(C)nc3ccccn23)cc1,-2.5%
15,CC(=O)C1=C(C)NC(SCC(=O)c2cc(Cl)ccc2Cl)=C(C#N)C1c1ccco1 (stereo unspecified),60.7% (active)
16,CCOC(=O)C1=C(N)Oc2cc(C)oc(=O)c2C1c1cccnc1 (stereo unspecified),4.4%
17,Cc1cc(C)cc(N2C(=O)CC(N3CCOCC3)C2=O)c1 (stereo unspecified),1.2%
18,CCC(c1nnnn1C1CCCC1)N(Cc1cccs1)Cc1cc2cc(C)ccc2[nH]c1=O (stereo unspecified),68.3% (active)
19,CCc1c(C)c(C#N)c2nc3ccccc3n2c1N(C)C,10.9%
20,CCC(=O)Nc1cc(-c2nn(C)c(=O)c3ccccc23)ccc1N1CCCCC1,2%
21,Cn1c(-c2ccc3c(c2)OCO3)cnc1NCc1ccc(Cl)cc1,62.3% (active)
22,Cn1c(NCCCO)nc2c(c1=O)C1(CCCCC1)Cc1ccccc1-2,51.9% (active)
23,O=C(OC(C(=O)NCC1CCCO1)c1ccc(F)cc1)c1ccco1 (stereo unspecified),-12.4%
24,COc1ccc(OC)c(S(=O)(=O)n2nnc3ccccc32)c1,11.6%
25,O=C(c1nc2nc(-c3ccc(Cl)cc3)cc(C(F)(F)F)n2n1)N1CCOCC1,3.6%
26,O=C(CN1CCCCC1)Nc1ccccc1NC(=O)CN1CCCCC1,-8.2%

row,SMILES,cytotoxicity
1,CCOC(=O)c1sc2nc(N3CCCC3)c3c(c2c1N)CC(C)(C)OC3,-3%
2,Cc1ccnc(SCC(=O)Nc2oc(-c3ccccc3)c(-c3ccccc3)c2C#N)n1,29.2%
3,COC(=O)c1cccc(NC(=O)C2COc3ccccc3O2)c1 (stereo unspecified),-26.2%
4,c1ccc(-c2ccc(-c3ccccn3)nn2)nc1,7.3%
5,COc1ccc(C)cc1NC(=O)c1ccc(S(=O)(=O)N2CCOCC2)cc1,-1.3%
6,CCOC(=O)c1c(C)c(C(=O)N2CCCCCC2)c(C)n1CC,-2.8%
7,c1ccc(-n2ncc3c(NCc4ccco4)ncnc32)cc1,7.1%
8,COc1cc(C2C(C#N)=C(C)NC3=C2C(=O)c2ccccc23)cc(OC)c1OC (stereo unspecified),80.3% (active)
9,COc1ccc(/C(O)=C2/C(=O)C(=O)N(CCCC(=O)O)C2c2ccc(OC)c(OC)c2)cc1 (stereo unspecified),-0.6%
10,CC1=C(C(=O)N(C)Cc2ccccc2)C2(CCC(C)CC2)OC1=O (stereo unspecified),1.3%
11,O=C(CN1CCN(C(=O)c2cccs2)CC1)NC1CCCCC1,-4.4%
12,CCCCOC(=O)c1[nH]c2c(c1C)C(=O)CC(c1cc(OC)c(OC)c(OC)c1)C2 (stereo unspecified),4.1%
13,CCN(CCNC(=O)C1CCCN(Cc2nc(-c3ccc(OC)cc3)oc2C)C1)c1ccccc1 (stereo unspecified),62.7% (active)
14,O=C(O)c1ccccc1C(=O)c1cccs1,-9.3%
15,O=C(NCCCc1ccccc1)c1ccccc1O,-6.1%
16,COc1cc(-c2csc(C)n2)ccc1O,-3.1%
17,CCOc1ccc2[nH]c(=O)c(CN(Cc3ccco3)C(=O)c3ccc(Br)cc3)cc2c1,21.8%
18,O=S(=O)(c1ccc(-c2cn3ccccc3n2)cc1)N1CCOCC1,-9.8%
19,N#Cc1cc2c(nc1SCC(=O)Nc1sc3c(c1C#N)CCC3)CCCCC2,23%
20,Cc1ccc(C2CC(C(F)F)n3ncc(C(=O)Nc4cnn(Cc5ccccc5C)c4)c3N2)cc1 (stereo unspecified),21.9%
21,CCc1nnc(NC(=O)CSc2nnc(Cc3ccccc3)n2-c2ccccc2)s1,-4.7%
22,O=C(COc1nncc2ccccc12)NCCC1=CCCCC1,-7.1%
23,CCOc1ccc(C(=O)Nc2ccc3c(c2)OCO3)cc1OCC,-16.6%
24,OCc1ccnc2c(O)cccc12,11.7%
25,CCc1[nH]c(C)c(C(C)=O)c1C,65.5% (active)
26,c1ccc(C2=Nn3c(nnc3-c3n[nH]c4c3CCC4)SC2)cc1,10.4%

row,SMILES,cytotoxicity
1,CCOC(=O)c1[nH]c(C)c(C(=O)N2CCOCC2)c1C,4.4%
2,CCCCn1c(SCc2ncc(-c3ccccc3)o2)nc2cc(S(N)(=O)=O)ccc21,53.1% (active)
3,O=C(O)c1cc(S(=O)(=O)N2CCCCCC2)ccc1Cl,-3.9%
4,c1ccc(N2CCN(c3nnnn3-c3ccccc3)CC2)cc1,-3.6%
5,N=c1n(Cc2ccccc2)c2ccccc2n1CC(O)COc1ccccc1 (stereo unspecified),53% (active)
6,Cn1c(=O)c2c(SCC(=O)N3CCC(Cc4ccccc4)CC3)nc(C3CC3)nc2n(C)c1=O,4%
7,COc1ccc(OC)c(S(=O)(=O)NCc2cccnc2)c1,-4.2%
8,COc1ccccc1-c1cn(S(=O)(=O)c2ccc(F)cc2)nc1N,2%
9,O=c1oc(-c2cc3ccccc3o2)nc2sc3c(c12)CCCC3,57.9% (active)
10,CCOC(=O)n1ccc(C(=O)Nc2ccccc2F)n1,-9.8%
11,COc1cc2c(C#N)c(N3CCN(c4ccccc4OC)CC3)nc(N)c2c(N)n1,57.2% (active)
12,COC(=O)c1cn(NC(=O)c2cccc(N(C)C)c2)c(=O)c2ccccc12,-1.6%
13,COC(=O)c1c(-c2cccs2)csc1NC(=O)CN1CCOCC1,4.8%
14,C=CCOC(=O)C1=C(C)Nc2nnnn2C1c1cccc(OC)c1OC (stereo unspecified),1.2%
15,CN(Cc1ccccc1)C(=O)Nc1ccccc1,9.8%
16,CCOC(=O)c1ccc(Oc2cc(C)nc(SC)n2)cc1,55.4% (active)
17,CCn1c(=O)cc(OCC(=O)NC2CCCCC2)c2ccccc21,-1.2%
18,C=CCn1c(SCC(=O)NCc2ccco2)nnc1-c1ccc2ccccc2n1,16.6%
19,O=C(C1=C(O)C(=O)N(CCN2CCOCC2)C1c1ccccc1)c1cccs1 (stereo unspecified),-12.1%
20,CCOC(=O)N1CCN(C(=O)c2ccc3c(c2)N(CC)CCS3)CC1,1%
21,Cc1ccc(N2CCN(CC(O)COC3CCCCC3)CC2)cc1 (stereo unspecified),42.6%
22,COc1ccc(-c2cc(C(=O)NCC(C)C)no2)cc1,-0.6%
23,COCCCNC(=O)CCn1c(=O)c2ccccc2n(CC(=O)Nc2ccccc2C)c1=O,1.7%
